The results in this text go back to PubChem BioAssay.

The nature of assay [1]: binders of probe aFSTL3 on microarray, primary screen, stem cell growth factor project, biochemical, small-molecule microarray, fluorescence 635/667 (AID 1064).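 Further: measures binding of the biotinylated anti-FSTL3 antibody to printed compounds.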 The note with it: higher = more signal.
Assay [2] is described as follows: binders from COS7 lysate, DM2A8 probe, primary screen, torsin A project, cell lysate, small-molecule microarray, fluorescence 635/667 (AID 1065). The note with it: higher = more signal, COS7 lysate expressing mutant human TOR1A.
Assay [3] in a line: binders of probe aFGF2 on microarray, primary screen, stem cell growth factor project, biochemical, small-molecule microarray, fluorescence 635/667 (AID 1067).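 Further: measures binding of biotinylated aFGF2 protein to printed compounds on slides; z-score merges feature fluorescence and signal-to-noise across triplicate slides.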 The note with it: higher = more signal.
Assay [4] is described as follows: binders of probe aFGF10 on microarray, primary screen, stem cell growth factor project, biochemical, small-molecule microarray, fluorescence 635/667 (AID 1071).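 Further: score merges 667 nm spot intensity and signal to noise from triplicate slides.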 The note with it: higher = more signal.
Assay [5] deals with Neurogenic locus notch homolog protein 2 (Homo sapiens) (UniProt Q04721). The assay is described as follows: Notch2 binders on small-molecule microarrays, primary screen, biochemical, small-molecule microarray, 635 nm fluorescence, stem cell growth factors (AID 1073). The note with it: Notch2 binding, higher = more signal.
Chain of Neurogenic locus notch homolog protein 2 (Homo sapiens) (Q04721 whole entry, looked up, canonical isoform): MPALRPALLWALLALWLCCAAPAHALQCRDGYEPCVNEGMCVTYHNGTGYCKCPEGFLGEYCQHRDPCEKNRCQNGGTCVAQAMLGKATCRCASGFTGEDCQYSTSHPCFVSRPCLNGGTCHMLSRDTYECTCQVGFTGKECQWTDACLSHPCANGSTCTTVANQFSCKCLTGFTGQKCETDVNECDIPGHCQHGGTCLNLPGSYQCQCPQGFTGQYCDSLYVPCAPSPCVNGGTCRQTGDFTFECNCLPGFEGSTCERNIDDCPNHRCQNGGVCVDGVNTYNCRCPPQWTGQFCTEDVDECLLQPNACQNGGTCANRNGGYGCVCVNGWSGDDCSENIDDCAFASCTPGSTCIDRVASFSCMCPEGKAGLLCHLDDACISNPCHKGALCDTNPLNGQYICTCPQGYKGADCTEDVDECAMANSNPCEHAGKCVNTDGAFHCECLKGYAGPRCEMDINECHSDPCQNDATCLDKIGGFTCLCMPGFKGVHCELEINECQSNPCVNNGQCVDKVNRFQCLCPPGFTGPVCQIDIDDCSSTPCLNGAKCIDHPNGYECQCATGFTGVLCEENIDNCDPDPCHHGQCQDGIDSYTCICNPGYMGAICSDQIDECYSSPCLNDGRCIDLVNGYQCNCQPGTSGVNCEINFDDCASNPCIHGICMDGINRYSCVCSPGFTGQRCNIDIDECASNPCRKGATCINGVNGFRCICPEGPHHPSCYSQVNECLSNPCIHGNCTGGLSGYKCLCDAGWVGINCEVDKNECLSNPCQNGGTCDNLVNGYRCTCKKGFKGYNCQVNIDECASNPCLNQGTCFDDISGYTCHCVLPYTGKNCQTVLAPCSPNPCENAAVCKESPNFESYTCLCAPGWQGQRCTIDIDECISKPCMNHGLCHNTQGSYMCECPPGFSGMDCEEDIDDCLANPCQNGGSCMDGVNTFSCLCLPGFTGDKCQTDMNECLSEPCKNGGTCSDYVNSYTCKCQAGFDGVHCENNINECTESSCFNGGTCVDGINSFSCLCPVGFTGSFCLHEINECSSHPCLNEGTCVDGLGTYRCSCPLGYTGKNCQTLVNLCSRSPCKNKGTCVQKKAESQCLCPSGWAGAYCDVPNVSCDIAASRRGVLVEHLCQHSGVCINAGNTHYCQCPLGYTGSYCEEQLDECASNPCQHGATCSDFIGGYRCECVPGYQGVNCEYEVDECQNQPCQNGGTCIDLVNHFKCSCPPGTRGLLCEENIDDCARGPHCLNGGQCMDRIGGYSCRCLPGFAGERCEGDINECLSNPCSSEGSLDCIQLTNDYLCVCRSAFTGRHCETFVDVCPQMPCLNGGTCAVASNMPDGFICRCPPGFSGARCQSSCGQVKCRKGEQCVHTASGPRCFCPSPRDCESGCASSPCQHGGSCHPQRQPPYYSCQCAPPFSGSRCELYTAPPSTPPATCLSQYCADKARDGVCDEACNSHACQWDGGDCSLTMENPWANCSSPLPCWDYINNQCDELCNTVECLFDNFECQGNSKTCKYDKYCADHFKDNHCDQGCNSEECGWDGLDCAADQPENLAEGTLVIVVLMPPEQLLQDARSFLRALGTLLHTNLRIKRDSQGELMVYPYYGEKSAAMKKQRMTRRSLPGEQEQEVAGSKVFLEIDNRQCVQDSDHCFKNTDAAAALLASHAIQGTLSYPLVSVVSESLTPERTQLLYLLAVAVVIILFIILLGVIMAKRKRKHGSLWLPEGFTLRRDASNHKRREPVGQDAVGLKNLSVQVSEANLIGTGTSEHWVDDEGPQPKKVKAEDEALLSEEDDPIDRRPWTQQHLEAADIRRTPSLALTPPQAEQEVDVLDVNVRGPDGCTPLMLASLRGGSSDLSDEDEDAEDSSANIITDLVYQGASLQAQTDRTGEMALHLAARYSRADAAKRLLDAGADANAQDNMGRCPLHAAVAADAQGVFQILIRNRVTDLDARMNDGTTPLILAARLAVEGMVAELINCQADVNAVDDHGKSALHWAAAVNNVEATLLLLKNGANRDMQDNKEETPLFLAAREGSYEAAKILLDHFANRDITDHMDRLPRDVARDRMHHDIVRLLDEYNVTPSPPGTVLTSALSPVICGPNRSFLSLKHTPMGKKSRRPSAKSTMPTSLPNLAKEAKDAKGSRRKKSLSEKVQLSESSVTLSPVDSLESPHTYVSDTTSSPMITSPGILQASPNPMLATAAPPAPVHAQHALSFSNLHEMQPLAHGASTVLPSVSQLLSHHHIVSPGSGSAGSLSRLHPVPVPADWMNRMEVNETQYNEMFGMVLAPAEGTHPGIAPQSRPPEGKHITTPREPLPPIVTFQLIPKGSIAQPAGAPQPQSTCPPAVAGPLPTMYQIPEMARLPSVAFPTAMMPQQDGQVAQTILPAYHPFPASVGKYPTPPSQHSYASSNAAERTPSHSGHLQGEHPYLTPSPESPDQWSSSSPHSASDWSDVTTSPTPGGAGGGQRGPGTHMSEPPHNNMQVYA
Assay [6] addresses Pro-neuregulin-1, membrane-bound isoform (Homo sapiens) (UniProt Q02297). Put plainly: NRG1 binders on small-molecule microarrays, primary screen, psychiatric disease protein project, biochemical, small-molecule microarray, fluorescence 635/667 (AID 1075).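 Further: score combines 667 nm spot fluorescence with signal to noise.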 The note with it: NRG1 binding, 635 nm fluorescence, higher = more signal.
Assay [7] has as its system Neuregulin-1 EGF-like domain. Put plainly: binders of neuregulin-1 EGF-like domain, primary screen, biochemical, small-molecule microarray, 635 nm fluorescence (AID 1081).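 Further: binding of the protein to compounds printed on small-molecule microarray slides.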 The note with it: small-molecule microarray binding, higher = more signal.
Assay [8] is described as follows: FRG1 promoter luciferase signal modulators, primary screen, FRG1 inhibition for FSHD, cell-based, C2C12 myotubes, firefly/Renilla luciferase, luminescence (AID 1084). The note with it: higher = more signal, called active from +8 up or from −8 down.
Assay [9] is described as follows: binders of probe aFST on microarray, primary screen, stem cell growth factor project, biochemical, small-molecule microarray, fluorescence 635/667 (AID 1086).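 Further: score merges 667 nm fluorescence with signal-to-noise of each printed compound spot.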 The note with it: higher = more signal.
A short description of assay [10]: binders of probe aHhip on microarray, primary screen, stem cell growth factor project, biochemical, small-molecule microarray, fluorescence 635/667 (AID 1087).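 Further: score merges spot fluorescence at 667nm with spot signal to noise ratio.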 The note with it: higher = more signal.
The test system of assay [11] is PRMT1 (protein arginine N-methyltransferase 1). Put plainly: PRMT1 binders on small-molecule microarrays, primary screen, biochemical, small-molecule microarray, 635 nm fluorescence (AID 1088).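 Further: binding of Prmt1 protein to compounds spotted on small-molecule microarray slides.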 The note with it: small-molecule microarray binding, higher = more signal.
A short description of assay [12]: yeast growth modulation, basal conditions, primary screen, YJM789 clinical isolate, OD600, 24 h (AID 1089).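 Further: growth of clinical yeast isolate S. cerevisiae YJM 789 seeded 1000 cells per well; test concentration not given here.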 The note with it: S. cerevisiae YJM789 growth, higher = more signal, called active from +8 up or from −8 down.
A short description of assay [13]: fission yeast growth modulation, primary screen, strain 972, OD600, 24 h, no modulator (AID 1090).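 Further: basal condition with compound alone and no growth modifier present; test concentration not given here.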 The note with it: S. pombe 972 growth, higher = more signal, called active from +8 up or from −8 down.
A short description of assay [14]: S. cerevisiae growth modulation with rapamycin, primary screen, strain BY4716, OD600, 96 h (AID 1091). Further: test concentration not given here. The note with it: higher = more signal, called active from +8 up or from −8 down.
The target of assay [15] is Torsin-1A-interacting protein 2 (Homo sapiens) (UniProt Q8NFQ8). Put plainly: LULL1 binders on small-molecule microarray, primary screen, cell lysate, human LULL1 lysate, 635/667 nm fluorescence (AID 1092).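 Further: score merges per-feature 667 nm fluorescence with signal-to-noise.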 The note with it: hLULL1 lysate binding, 635 nm fluorescence, higher = more signal.
Chain of Torsin-1A-interacting protein 2 (Homo sapiens) (Q8NFQ8 whole entry, looked up): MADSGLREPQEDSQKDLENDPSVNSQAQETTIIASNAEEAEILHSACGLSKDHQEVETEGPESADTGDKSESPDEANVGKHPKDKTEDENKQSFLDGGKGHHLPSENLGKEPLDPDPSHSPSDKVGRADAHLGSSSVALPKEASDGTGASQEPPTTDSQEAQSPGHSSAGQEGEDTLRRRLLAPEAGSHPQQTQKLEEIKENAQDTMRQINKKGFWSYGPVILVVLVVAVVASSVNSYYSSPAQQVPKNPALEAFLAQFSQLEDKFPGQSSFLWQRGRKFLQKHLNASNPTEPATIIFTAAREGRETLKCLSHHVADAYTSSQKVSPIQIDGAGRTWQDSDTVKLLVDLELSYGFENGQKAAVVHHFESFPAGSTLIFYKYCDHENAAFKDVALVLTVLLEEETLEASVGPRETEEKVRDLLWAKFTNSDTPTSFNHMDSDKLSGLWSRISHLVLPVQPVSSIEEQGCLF
The nature of assay [16]: E. coli growth modulation, two-sided OD650, primary screen, E. coli filamentation project, strain DRC41, 24 h (AID 1093).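 Further: MC1000 strain lacking acrAB efflux and sulA so SOS filamentation is blocked; test concentration not given here.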 The note with it: OD650, 24 h, higher = more signal, called active from +8 up or from −8 down.
The nature of assay [17]: small-molecule microarray binders of probe aLefty2, primary screen, biochemical, biotinylated probe, 635/667 nm fluorescence (AID 1094).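 Further: score merges spot fluorescence near 667 nm with spot signal-to-noise ratio.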 The note with it: higher = more signal.
Assay [18] relates to Noggin (protein binding on small-molecule microarray). The assay is described as follows: Noggin binders on small-molecule microarray, primary screen, biochemical, 635/667 nm fluorescence (AID 1095).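 Further: score merges 667 nm feature fluorescence with signal to noise over triplicate slides.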 The note with it: 635 nm fluorescence, higher = more signal.
Assay [19] has as its target Neurogenic locus notch homolog protein 3 (Homo sapiens) (UniProt Q9UM47). The assay is described as follows: NOTCH3 binders on small-molecule microarray, primary screen, biochemical, 635/667 nm fluorescence (AID 1096). The note with it: NOTCH3 binding, 635 nm fluorescence, higher = more signal.
Assay [20] can be described thus: small-molecule microarray binders of probe aEGFR, primary screen, biochemical, biotinylated probe, 635/667 nm fluorescence (AID 1097).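 Further: probe is a biotinylated anti-EGFR antibody binding compounds printed on slides; score combines fluorescence near 667 nm and signal to noise of each spot.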 The note with it: higher = more signal.

Activity calls are given as the source filed them.

Chain of Pro-neuregulin-1, membrane-bound isoform (Homo sapiens) (Q02297 whole entry, looked up, the tested form may be a part, canonical isoform): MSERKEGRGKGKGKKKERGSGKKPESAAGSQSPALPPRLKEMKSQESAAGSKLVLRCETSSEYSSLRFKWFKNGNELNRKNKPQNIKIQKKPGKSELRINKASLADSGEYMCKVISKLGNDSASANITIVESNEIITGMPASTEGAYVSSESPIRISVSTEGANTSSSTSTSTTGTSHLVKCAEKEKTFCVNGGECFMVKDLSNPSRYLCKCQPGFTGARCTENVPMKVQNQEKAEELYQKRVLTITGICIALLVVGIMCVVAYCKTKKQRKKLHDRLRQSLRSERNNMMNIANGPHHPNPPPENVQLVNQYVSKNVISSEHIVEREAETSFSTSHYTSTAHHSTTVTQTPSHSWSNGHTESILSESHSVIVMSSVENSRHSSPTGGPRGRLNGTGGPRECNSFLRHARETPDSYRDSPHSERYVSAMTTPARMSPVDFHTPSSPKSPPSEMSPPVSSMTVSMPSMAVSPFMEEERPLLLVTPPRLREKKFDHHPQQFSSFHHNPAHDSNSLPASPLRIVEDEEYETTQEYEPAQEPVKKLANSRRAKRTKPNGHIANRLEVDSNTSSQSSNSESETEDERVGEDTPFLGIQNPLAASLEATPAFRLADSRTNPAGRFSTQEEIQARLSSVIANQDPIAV

In the case of `C=CCOC(=O)[C@H]1[C@@H]2C(=O)O[C@@H](c3ccccc3)[C@@H](c3ccccc3)N2[C@@H](c2ccc(OCCOC(=O)[C@H]3C[C@H]4C(=O)N[C@@H](CCCCN(C)C)C(=O)N4[C@H]3c3ccc(O)cc3)cc2)[C@]12C(=O)Nc1ccc(I)cc12`, the composite z-score in assay [1] is -0.38; in assay [2], 1.01; in assay [3], 0.0266; in assay [4], 0.948; in [5], 1.33; in assay [6] it was 1.77. In addition, the composite z-score is 1.3 in assay [7]; 0.0907 in assay [9]; -0.274 in [10]; 1.55 in assay [11]; 2.49 in [15]; 0.172 in [17]. Moreover, the composite z-score in assay [18] was determined as 1.73; in [19], 1.07; in assay [20] it was 0.124. The z-score was 1.49 (inactive) in [8]; -0.0743 (inactive) in [12]; -0.526 (inactive) in assay [13]; -0.698 (inactive) in [14]; -0.411 (inactive) in assay [16].

For the compound `COc1ccc(C#Cc2ccc3c(c2)[C@]2(C(=O)N3)[C@H](c3ccccc3OCCO)N3[C@H](c4ccccc4)[C@H](c4ccccc4)OC(=O)[C@H]3[C@@H]2C(=O)Nc2nc3ccccc3s2)cc1`, the composite z-score in assay [1] was -0.541; in [2] it was -0.0327; in [3] it was -0.0232; in assay [4], 0.615; in assay [5] it was 1.18; in assay [6] it was 0.65. Also, the composite z-score was 1.17 in assay [7]; 0.362 in assay [9]; -0.0618 in assay [10]; 1.54 in assay [11]; 1.95 in assay [15]; 0 in assay [17]. For the same compound, the composite z-score in assay [18] was 0.785; in assay [19], 1.09; in [20] it was -0.0549. Moreover, the z-score is 2.1 (inactive) in assay [8]; 2.95 (inactive) in assay [12]; 1.47 (inactive) in assay [13]; 0.871 (inactive) in assay [14]; 0.0309 (inactive) in assay [16].

As to `C[N+](C)(C)CCCC[C@@H]1NC(=O)[C@H]2C[C@@H](C(=O)NCCCCCCNC(=O)CS)[C@@H](c3cccc(OCCO)c3)N2C1=O`, the composite z-score in [1] was 0.227; in assay [2], 0.0439; in assay [3], -0.172; in assay [4], -0.83; in assay [5], -1.34; in [6], -0.861. For the same compound, the composite z-score in assay [7] is 0.439; in assay [9] it was -0.948; in [10], -0.261; in [11], -0.452; in assay [15], 2.01; in [17], -0.0766. For the same compound, the composite z-score in assay [18] is -0.33; in assay [19] it was -0.837; in assay [20] it was -0.268. Moreover, the z-score in assay [8] was 0.816 (inactive); in assay [12] it was -0.173 (inactive); in [13], 0.532 (inactive); in assay [14], -0.0564 (inactive); in assay [16], 0.154 (inactive).

Regarding `O=C1[C@@]23C=C(Br)[C@H](C[C@@H]2CCOC3)[C@@]12CO2`, the composite z-score in assay [1] is -0.655; in assay [2], 0.113; in assay [3], -0.103; in [4], 0.283; in [5] it was 0.306; in assay [6], -0.213. The composite z-score in assay [7] was -0.1; in [9], -0.0444; in assay [10], 0.0373; in [11], -0.414; in assay [15], 0.102; in [17], -0.217. The values for the composite z-score in assay [18], in [19] and in assay [20] were 0.721, 0.372 and 0.0372, respectively. For the same compound, the z-score is -0.413 (inactive) in [8]; 0.24 (inactive) in [12]; -2.31 (inactive) in [13]; -0.582 (inactive) in [14]; -0.0015 (inactive) in [16].

For `O=C(CS)NCCCCCCNC(=O)[C@@H]1C[C@@H]2C(=O)N[C@@H](Cc3ccccc3)C(=O)N2[C@@H]1c1cccc(OCCO)c1`, the composite z-score in [1] came out at 0.0549; in assay [2], 0.94; in assay [3], 0.0589; in assay [4], 0.956; in assay [5] it was 1.08; in assay [6] it was 0.659. Further, the composite z-score in assay [7] was 1.23; in assay [9], 0.616; in [10], -0.0994; in [11], 1.54; in [15], 2.92; in [17], 0.0747. Further, the composite z-score in [18] amounted to 0.988; in assay [19], 1.04; in assay [20], 0.122. The z-score was 3.09 (inactive) in [8]; -0.485 (inactive) in [12]; 0.279 (inactive) in assay [13]; 0.211 (inactive) in [14]; -1.21 (inactive) in [16].
